Hits are enriched below; roughly 3.4% of the tested compounds scored in any of these assays.
FLuc inh: blocks Photinus pyralis firefly luciferase activity; Potency, µM (top dose mostly 57.1 µM), usual class: inhibitors; purified firefly luciferase, luminescence, 8 min; AID 411; hit rate 2.2% among 72,000; P08659; active = well fitted inhibition curve with a large enough effect; inconclusive = small, poorly fitted or top-dose-only effect; also: nearly all actives have a fitted effect of over 40% in size
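Compounds were tested as concentration series (qHTS) against purified P. pyralis luciferase with luciferin and 10 uM ATP in 50 mM imidazole pH 7.2, 50 mM KCl, 7 mM MgCl2, 0.01% Tween 20, 0.05% BSA. Luminescence was read after 8 min at ambient temperature.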
GBA activity: modulators of human glucocerebrosidase. Potency, µM. hit rate 1.1% among 48,000. AID 360. purified enzyme, resorufin glucoside fluorescence (screen aimed at inhibitors), 20 min; in the data active = potency below about 15 µM; inconclusive = mostly about 16 µM to 33 µM;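 also: the screen sought inhibitors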
Target sequence (P04062 whole entry, looked up): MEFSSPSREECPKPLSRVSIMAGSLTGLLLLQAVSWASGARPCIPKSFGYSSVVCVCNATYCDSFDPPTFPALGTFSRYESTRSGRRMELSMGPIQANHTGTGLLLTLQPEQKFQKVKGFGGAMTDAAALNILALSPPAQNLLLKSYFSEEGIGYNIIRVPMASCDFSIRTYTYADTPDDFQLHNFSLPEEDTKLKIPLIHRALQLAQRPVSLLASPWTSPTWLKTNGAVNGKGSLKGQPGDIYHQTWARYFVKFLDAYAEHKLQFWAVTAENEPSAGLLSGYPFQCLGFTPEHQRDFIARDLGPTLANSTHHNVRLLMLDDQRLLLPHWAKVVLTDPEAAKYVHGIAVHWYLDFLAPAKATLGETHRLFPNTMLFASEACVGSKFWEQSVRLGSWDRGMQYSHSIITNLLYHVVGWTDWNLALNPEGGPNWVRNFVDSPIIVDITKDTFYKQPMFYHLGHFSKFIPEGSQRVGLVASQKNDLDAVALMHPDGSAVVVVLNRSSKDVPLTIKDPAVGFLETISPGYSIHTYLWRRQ
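Normal human glucocerebrosidase (0.2 nM final) was assayed with resorufin β-D-glucopyranoside (30 uM final) in 50mM citric acid/KH2PO4, 10mM sodium taurocholate, 0.01% tween-20, pH 5.9. Compounds were titrated; fluorescence (Ex 548, Em 600) read after 20 min at RT.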
Bst PK mod: modulators of Bacillus stearothermophilus pyruvate kinase; purified pyruvate kinase, luminescence ATP production; ribose 5-phosphate activator present at AC10; Potency, µM; hit rate 1.2% among 51,000; in the data active = potency below about 11 µM; inconclusive = mostly about 12 µM to 25 µM;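 the screen sought inhibitors and activators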
Numbers stand for hits; [ ] = remark or other dose.

Screening CCCN1Cc2cccc(C(=O)Nc3ccc(OC)c(OC)c3)c2C1=O returned FLuc inh inactive, GBA activity inactive and Bst PK mod inactive.
Screening CC(C)c1ccc2oc(-c3ccc(N)cc3)nc2c1 returned FLuc inh 1.3µM.
Screening Cc1cnc(CNc2ncncc2-c2ccccc2C(F)(F)F)cn1 returned FLuc inh inactive[2.29 µM].
Screening COc1ccc(C(c2sc3ncnn3c2O)N2CC(C)OC(C)C2)cc1OC (stereo not drawn) returned FLuc inh 12.6µM.
CN(C)/C=N/c1sc2c(c1C#N)CCC2 was read as FLuc inh inactive, GBA activity inactive and Bst PK mod inactive.
`c1ccc(Cn2c(-c3ccco3)nc3nc4ccccc4nc32)cc1` gave FLuc inh inactive, GBA activity inactive and Bst PK mod inactive.
`CC(C)n1cnc2cc(NCc3nc4ccccc4n3C)ccc21` gave FLuc inh 13µM and GBA activity inactive.
For COCCNc1nc(-c2ccccc2Cl)nc2ccccc12 the results were FLuc inh inactive[2.29 µM].
For C[C@H]1C[C@@H]2[C@H]3CCC4=CC(=O)C=C[C@@]4(C)[C@]3(Cl)[C@@H](Cl)C[C@]2(C)[C@]1(O)C(=O)COP(=O)(O)O the results were FLuc inh inactive[11.4 µM].
For CC(C)Oc1cc(O)c2c(=O)c(-c3ccc(O)cc3)coc2c1 the results were FLuc inh 13µM.
Screening O=C(Nc1ccc2c(c1)OCCO2)c1ccccc1F returned FLuc inh 5.01µM.
CCOC(=O)N1CCC(NC(=O)c2cccc3c2C(=O)N(Cc2cccnc2)C3)CC1 was read as FLuc inh inactive, GBA activity inactive and Bst PK mod inactive.
Screening O=C(CSc1nnc(Cc2csc(Nc3cccc(Cl)c3)n2)o1)N1CCc2ccccc21 returned FLuc inh inactive, GBA activity 14.5 and Bst PK mod inactive.
`O=C(Oc1ccc(-c2cn3c(n2)SCC3)cc1)c1ccccc1` gave FLuc inh 12.6µM and GBA activity inconclusive.
`Cc1cc(C)c2c(=O)n(CC(=O)NCCCN3CCN(c4ccccc4F)CC3)sc2n1` gave FLuc inh 12.6µM.
`CN1CC[C@@]2(CCCN(C(=O)c3cccc(F)c3)C2)C1` gave FLuc inh inactive[11.4 µM].
Screening COc1ccc(NC(=O)c2cc(-c3ccc(O)cc3)on2)cc1OC returned FLuc inh inactive.
COc1ccc(-n2c(=O)c(-c3ccccc3)nc3cnc(N4CCOCC4)nc32)cc1 was read as FLuc inh inactive[11.4 µM].
For Cc1cccc(NC(=O)c2ccccc2C(=O)O)c1 the results were FLuc inh inactive and GBA activity inactive.
`Fc1ccc(-c2nnc(-c3ccc(Cl)cc3Cl)o2)cc1` gave FLuc inh 1.26µM.
CC(=O)O[C@@H]1[C@H]([N+]2(C)CCCCC2)C[C@@H]2[C@@H]3CC[C@@H]4C[C@@H](OC(C)=O)[C@H]([N+]5(C)CCCCC5)C[C@@]4(C)[C@H]3CC[C@]21C was read as FLuc inh inactive.
Cc1cc(C(=O)Nc2sc3c(c2C#N)CCCC3)no1 was read as FLuc inh 13µM, GBA activity inactive and Bst PK mod inconclusive.
For C[C@@H](C[C@H](N)C(=O)O)C(=O)O the results were FLuc inh inactive[11.4 µM].
O=[N+]([O-])c1cc(Cc2cc([N+](=O)[O-])c3cccnc3c2O)c(O)c2ncccc12 was read as FLuc inh inactive[11.4 µM].
`CCCCN(C)S(=O)(=O)c1ccc(C(=O)Nc2nnc(-c3cccs3)o2)cc1` gave FLuc inh inactive, GBA activity 8.2 and Bst PK mod inactive.
CCCCN(CC)S(=O)(=O)c1ccc(C(=O)Nc2nnc(-c3ccccc3Cl)o2)cc1 was read as FLuc inh inactive, GBA activity inactive and Bst PK mod inactive.
For Cc1cccc(S(=O)(=O)c2c(N)n(/N=C/c3ccco3)c3nc4ccccc4nc23)c1 the results were FLuc inh inactive and GBA activity 6.08.
Screening COc1ccc(N=c2oc3cc(O)ccc3cc2C(=O)NCC2CCCO2)cc1 (stereo not drawn) returned FLuc inh inactive, GBA activity inactive and Bst PK mod inactive.
`Clc1ccc(-c2nnc(-c3ccc(Br)o3)o2)c(Cl)c1` gave FLuc inh inactive.
For CCCc1[nH]n(-c2nc3ccccc3s2)c(=O)c1C=NCCN1CCOCC1 the results were FLuc inh inactive and Bst PK mod inactive.
COC(=O)c1ccc(CSc2nccn2C)cc1 was read as FLuc inh inactive, GBA activity inactive and Bst PK mod inactive.
Screening COc1ccc(-c2nc3cnc(OC)nc3n(C[C@H]3CCCO3)c2=O)cc1 returned FLuc inh inactive[11.4 µM].
For Cn1c(CNc2ccccc2O)nc2ccccc21 the results were FLuc inh inactive.
`CCCc1[nH]n(-c2nc3ccccc3s2)c(=O)c1C=NCC1CCCO1` (stereo not drawn) gave FLuc inh inactive and GBA activity 13.
`c1ccc(-c2cnc(-c3ccc(-c4ncc(-c5ccccc5)o4)cc3)o2)cc1` gave FLuc inh inactive[11.4 µM].
COc1ccc(O[C@H]2C=C[C@@H](c3ccccc3)O[C@H]2COC(=O)CC/C(C)=N\O[C@@H](C)c2cn([C@H]3COC[C@H]3O)nn2)cc1 was read as FLuc inh inactive[11.4 µM].
C=CC[C@@H]1C=C[C@@H](O/N=C\C[C@@H]2C=C[C@H](OC(C)=O)[C@H](COC(C)=O)O2)[C@@H](CO)O1 was read as FLuc inh inactive[11.4 µM].
For Cn1ccc2cc(NC(=O)Nc3cccnc3)ccc21 the results were FLuc inh 15.8µM.
`N#Cc1cccc(NC(=O)N2CC3(CCN(C(=O)c4cc(C(F)(F)F)cc(C(F)(F)F)c4)CC3)C2)c1` gave FLuc inh inactive[11.4 µM].
Screening Cc1c(N=Cc2nc3ccccc3n2C)c(=O)n(-c2ccccc2)n1C returned FLuc inh 4µM.
`O=C(O)c1ccccc1CN1CCC[C@@H](C(=O)O)C1` gave FLuc inh inactive[11.4 µM].
COc1cccc(C2CC(c3ccccc3Cl)Nc3ncnn32)c1 (stereo not drawn) was read as FLuc inh inactive, GBA activity inactive and Bst PK mod 8.4.
Screening O=C(Nc1ccc2c(c1)OCO2)Nc1cnccn1 returned FLuc inh inactive, GBA activity inactive and Bst PK mod inactive.
Cn1cccc1C(=O)N1CCC[C@@]2(CCN(c3ccncc3)C2)C1 was read as FLuc inh inactive[11.4 µM].
`C=CCn1c(-c2cccs2)nc2ccccc21` gave FLuc inh inactive, GBA activity inactive and Bst PK mod inactive.
Screening N#Cc1cnc(Nc2nc3ccccc3o2)nc1-c1ccccc1 returned FLuc inh inactive, GBA activity inactive and Bst PK mod inactive.
Screening O=C(Nc1cccnc1)c1c(F)c(F)c(F)c(F)c1F returned FLuc inh inactive, GBA activity inactive and Bst PK mod inactive.
For Cc1ccc(S(=O)(=O)c2c(N)n(/N=C/c3ccco3)c3nc4ccccc4nc23)cc1 the results were FLuc inh inactive, GBA activity inactive and Bst PK mod inactive.
Screening Cc1ccc(C(=O)Nc2ccc3c(c2)nc2n3CCSC2)cc1 returned FLuc inh 7.94µM and Bst PK mod inconclusive.
`Cn1c(C(=O)Nc2ccc3c(c2)OCCO3)cc2sccc21` gave FLuc inh 3.16µM, GBA activity inactive and Bst PK mod 3.01.
For COc1cc(N)c(Cl)cc1C(=O)CCC1CCN(CCNS(C)(=O)=O)CC1 the results were FLuc inh inactive.
Fc1ccc(-c2nnc(-c3ccc(Cl)cc3)o2)cc1 was read as FLuc inh inactive.
COc1ccc(CNc2ncnc3ccc(-c4ccc(C(=O)N(C)C)cc4)cc23)c(OC)c1 was read as FLuc inh inactive[2.29 µM].

Screening data deposited in PubChem by National Center for Advancing Translational Sciences (NCATS).
